In all, about 210,000 compounds went through this assay and about 5,900 (2.8%) were called active. Roughly 5% stayed inconclusive and do not appear here. The call rests on the fitted dose curve; in most records, active means well fitted activation curve with a large enough effect; inconclusive means small, poorly fitted or top-dose-only effect; inactive means no such curve, though single readings can be large or run the other way. Only a selection was taken, and actives are over-represented in it overall.
Assay: qHTS Assay for Enhancers of SMN2 Splice Variant Expression; further: nearly all actives have a fitted effect of over 55% in size; on activity change, positive = activation: % of control where 0% means no effect
Conditions: HEK293 SMN2-luciferase splicing reporter, luminescence, 30-36 h; series mostly up to 46.1 µM; activity change, positive = activation: at the top concentration
Procedure, shortened: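 qHTS luciferase splicing reporter: luminescence rises when SMN2 exon 7 is included in transfected HEK293 cells. Compound exposure lasted 30-36 h at 37C, with 4.5 mM final sodium butyrate as control, followed by a ONE-Glo read.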
Potency means the concentration at half of the fitted maximal effect.

Row | SMILES | activity change, positive = activation | Potency
1 | CC(=O)Nc1ccc(/C=N/NC(=O)c2cccs2)cc1 | – | 17.8 µM (active)
2 | Cc1cccc(-n2c(C)cc(/C=N/NC(N)=S)c2C)c1 | 2.47% (inactive) | –
3 | CCNC(=O)N1CCNC(=O)C1CC(=O)Nc1ccc(C(=O)OCC)cc1 (stereo not given) | -30.7% (inactive) | –
4 | CCOC(=O)c1c(NC(C)=O)c2c3c(sc2n1Cc1c(C)cc(C)cc1C)CCCC3 | -5.97% (inactive) | –
5 | CCOc1cccc(NC(=O)CSc2ncc(-c3ccc(Cl)cc3)[nH]2)c1 | -10.3% (inactive) | –
6 | COc1ccccc1-c1nc(SC)n[nH]1 | 12.2% (inactive) | –
7 | CCOC(=O)c1c(C)[nH]c(C2=NNC(=NC(C)COC)SC2)c1C (stereo not given) | – | 3.16 µM (active)
8 | CC(=O)c1nn(-c2cccc(Br)c2)cc1C(=O)c1cccc2ccccc12 | -21.6% (inactive) | –
9 | Cc1cc(Nc2ccccc2)n(C(=O)c2ccc(N)cc2)n1 | – | 11.2 µM (active)
10 | CCOc1ccc(NC(=O)N(CC(C)C)CC(C)C)cc1 | -13.7% (inactive) | –
11 | Cc1ccc(C)c(N2CCN(C(=O)CN3C(=O)COc4ccc(S(=O)(=O)N5CCCCCC5)cc43)CC2)c1 | 6.26% (inactive) | –
12 | CC(C)C(=O)OCC(=O)Nc1ccc2c(c1)CCC2 | 10.6% (inactive) | –
13 | Cc1c(O)cc(O)c2c(=O)c(-c3ccc(O)cc3)coc12 | -11.6% (inactive) | –
14 | COc1ccc(-c2csc(Nc3ccccn3)n2)cc1 | – | 2.24 µM (active)
15 | COc1ccccc1CNC(=O)c1ccc(SC)cc1OC | 2.66% (inactive) | –
16 | COc1cccc(-c2nc(S(=O)(=O)c3ccc(C)cc3)c(NCc3ccccc3)o2)c1 | 14.4% (inactive) | –
17 | CCOC(=O)c1cc2c(=O)n3ccccc3nc2n(CC2CCCO2)c1=NC(=O)c1ccccc1F (stereo not given) | 10.2% (inactive) | –
18 | CCc1cccc(C)c1Nc1c(-c2ccc(N(C)C)cc2)nc2ncccn12 | 26% (inactive) | –
19 | CN(C)S(=O)(=O)c1ccc2oc(SCC(=O)Nc3ccccc3F)nc2c1 | – | 11.2 µM (active)
20 | COc1ccc(-c2noc(-c3cccc(OC)c3OC)n2)cc1OC | – | 12.6 µM (active)
21 | Cc1cc(C(=O)NCCCc2ccccc2)no1 | 24% (inactive) | –
22 | Cc1nn(-c2nc(-c3ccccc3)cc(C(F)(F)F)n2)c(C)c1Cl | -3.6% (inactive) | –
23 | CCOC(=O)Cc1ccc(NC(=O)Nc2c[nH]c(=O)[nH]c2=O)cc1 | -3.88% (inactive) | –
24 | COc1ccc(OC)c(N=Cc2c(O)[nH]c3ccccc23)c1 | -11.7% (inactive) | –

Row | SMILES | activity change, positive = activation | Potency
25 | Nc1ncc(-c2cc3ccccc3oc2=O)s1 | – | 15.8 µM (active)
26 | O=C(Cn1nc(C(F)(F)F)c2c1CCC2)NCc1ccc(F)cc1 | -17.5% (inactive) | –
27 | COc1ccc(-c2nc3c(c4c2C[C@H](c2ccccc2)OC4)CN(S(=O)(=O)c2c(C)noc2C)CC3)c(C)c1 | -6.74% [at 9.22 µM] (inactive) | –
28 | Cc1cc2n(n1)C(c1cc(C(C)(C)C)c(O)cc1O)Nc1ccccc1-2 (stereo not given) | -2.87% (inactive) | –
29 | Cc1ccc(Cn2ccc(NC(=O)c3cc(C(C)C)on3)n2)cc1 | 6.87% (inactive) | –
30 | CCOC(=O)c1c(C)[nH]c2c1-c1ccccc1C(=O)C2=O | -106% (inactive) | –
31 | CC(C)(C)c1ccc(/C=C/C(=O)Nc2ncccn2)cc1 | – | 22.4 µM (active)
32 | O=C(CCS(=O)(=O)c1cccc2nsnc12)N1CCN(c2ccccc2F)CC1 | -8.49% (inactive) | –
33 | COC(=O)c1ccccc1NS(=O)(=O)c1ccc2c(c1)CCCN2C(C)=O | -4.36% (inactive) | –
34 | CSCCC(Nc1nc2ccccc2s1)C(=O)O (stereo not given) | 0.0276% (inactive) | –
35 | Cc1oc(C)c2c(=O)cc(-c3ccc4c(c3)OCO4)cc(OC(=O)c3ccc(Cl)cc3)c12 | 2.7% (inactive) | –
36 | COc1cc(C(=O)OCc2ccc([N+](=O)[O-])cc2)cc(OC)c1OC | -2.26% (inactive) | –
37 | COc1ccccc1CNc1nc2ccc(Cl)cc2n2cnnc12 | -0.672% (inactive) | –
38 | Cc1ccccc1NC(=O)Cn1c(=O)n(CCc2ccccc2)c(=O)c2ccccc21 | -3.15% (inactive) | –
39 | CCOc1ccc(-c2cc(C)n3nc(C(=O)Nc4ccc(C)c(C)c4)cc3n2)cc1 | 1.94% (inactive) | –
40 | O=C(COc1ccc(Cl)cc1)Nc1ccc(-c2nc3cc(Cl)ccc3o2)c(O)c1 | 21.9% (inactive) | –
41 | CCOc1ccc(N(Cc2ccccc2)C(=O)c2nc(S(C)(=O)=O)ncc2Cl)cc1 | -86.3% (inactive) | –
42 | COc1ccccc1-c1cc(C(F)(F)F)nc(S(=O)(=O)CCCC(=O)Nc2ccc(F)cc2F)n1 | 2.69% (inactive) | –
43 | O=C(Nc1ccc2c(c1)CCC2)c1ccc(Br)s1 | – | 5.62 µM (active)
44 | Cc1cc(NC(=O)c2ccc(-c3ccc(Cl)cc3)o2)cc(-c2nc3ncccc3o2)c1O | -0.868% (inactive) | –
45 | N/C(=N\OC(=O)c1ccc([N+](=O)[O-])cc1)c1ccccn1 | – | 6.31 µM (active)
46 | CC(=O)N1CCc2cc(S(=O)(=O)NC(Cc3ccccc3)C(=O)NCc3ccc(C)cc3)ccc21 (stereo not given) | -2.94% (inactive) | –
47 | COc1cc2ccccc2cc1C(=O)Nc1cccc(-c2nc3ccccc3o2)c1 | -1.36% (inactive) | –
48 | Cn1c(=O)cc(OCC(=O)N2CCN(c3ccccc3)CC2)c2ccccc21 | 4.37% (inactive) | –

Row | SMILES | activity change, positive = activation | Potency
49 | Cc1cc(/C=C2/C(=N)N3C(=NC2=O)SN=C3S(C)(=O)=O)c(C)n1-c1ccccc1 | – | 15.8 µM (active)
50 | CCOc1ccc(N(CC)C(=O)c2cc3c(=O)oc4ccccc4c3s2)cc1 | 8.87% (inactive) | –
51 | COc1ccccc1CNC(=O)CCCn1c(=O)c2ccccc2n(CC(=O)Nc2ccc(C)cc2Cl)c1=O | 10% (inactive) | –
52 | COc1cccc(NC(=O)CC2C(=O)NCCN2C(=S)Nc2ccc(F)cc2)c1 (stereo not given) | -6.38% (inactive) | –
53 | CSc1nc2ccc(NC(=O)c3c(F)cccc3F)cc2s1 | – | 12.6 µM (active)
54 | Cc1cccc(NC(=O)Nc2nnc(-c3ccccc3)o2)c1 | -14% (inactive) | –
55 | CCOc1ccc(OCC)c(NC(=O)c2c(C)nn(-c3ccccc3)c2-n2cccc2)c1 | -0.729% (inactive) | –
56 | COc1cc(/C=N\Nc2ccc([N+](=O)[O-])cn2)ccc1OCC(=O)O | 7.65% (inactive) | –
57 | COc1cccc(OC)c1C(=O)Nc1nnc(C(C)C)s1 | -3.99% (inactive) | –
58 | CCOC(=O)c1cc(NC(=O)c2cccnc2)cc(C(=O)OCC)c1 | 12.2% (inactive) | –
59 | COc1cccc(Cn2c(SCc3ccc(C(=O)N4CCC(C)CC4)cc3)nc3ccncc32)c1 | -57.7% (inactive) | –
60 | Oc1ccc(/C=N/NC2=NCCCCC2)c(O)c1 | – | 12.6 µM (active)
61 | CCC(=O)NC(=S)Nc1ccc(NC(=O)c2ccco2)c(Cl)c1 | -1.02% (inactive) | –
62 | Cc1occc1C(=O)Nc1nnc(-c2ccncc2)s1 | 33.1% (inactive) | –
63 | COc1ccccc1Nc1c2c(nc3ccc(NC(=O)/C=C/c4cc(OC)c(OC)c(OC)c4)cc13)CCCC2 | -99.9% (inactive) | –
64 | Cn1c(NC(=O)c2ccc3c(c2)OCO3)cc(=O)n(C)c1=O | -6.43% (inactive) | –
65 | Cc1ccc(C)c(Nc2nnc(-c3ccc(C)c(S(=O)(=O)N4CCCCC4)c3)c3ccccc23)c1 | -14.7% (inactive) | –
66 | CCc1ccc(C2CC(=O)c3c([nH]c(C(=O)OCc4ccc(C)cc4)c3C)C2)cc1 (stereo not given) | 6.39% (inactive) | –
67 | COc1ccccc1-c1nnc(C2CCN(C(=O)c3ccc(Cl)cc3)CC2)o1 | -12.1% (inactive) | –
68 | COc1cc(/C=N/O)ccc1OCc1ccc([N+](=O)[O-])cc1 | – | 14.1 µM (active)
69 | CCSc1ccccc1C(=O)Nc1ccc2c(c1)OCO2 | 27.2% (inactive) | –
70 | Oc1ccccc1-c1nc2ccc(Cl)cn2c1Nc1ccc2c(c1)OCCO2 | -1.05% (inactive) | –

From PubChem BioAssay AID1458 (National Center for Advancing Translational Sciences (NCATS), 2008)
